An excerpt weighted towards active compounds, which were near 4.7% of everything screened.
D1 antagonist: Antagonist of Human D 1 Dopamine Receptor: qHTS; D(1A) dopamine receptor (Homo sapiens), P21728; HEK293 TREx D1 cells, calcium flux, dopamine EC80; active compounds read low; activity change, negative = inhibition, % at 10 µM; 3.2% of 360,000 active; in the data active = activity change below about -30%; note: % is set by controls: 0 for no effect and ±100 for the full control effect
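After overnight tetracycline induction at 30 C, force-coupled D1 HEK293 cells took up a no-wash calcium dye at room temperature. Compounds were added and monitored 180 s, and the response to EC80 dopamine was then recorded.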
D1 potentiator: Potentiators of Human D1 Dopamine Receptor: qHTS; HEK293 TREx D1 cells, calcium flux, dopamine EC20 potentiation; potentiation, % at 10 µM; 0.036% of 360,000 active; AID 504651, 2011; in the data active = potentiation above about 30%; note: 0% is about no effect
TRHR enhancer: qHTS for Small Molecule Agonists and Allosteric Enhancers of Human TRH Receptor: Primary Screen for Enhancers; 0.66% of 360,000 active; TRHR cells, fluo-8 calcium fluorescence, EC20 TRH enhancement; enhancement, % at 2 µM; AID 493056, 2011; Thyrotropin-releasing hormone receptor (Homo sapiens), P34981; in the data active = enhancement above about 30%; note: 0% is about no effect
Target sequence (P34981 whole entry, looked up): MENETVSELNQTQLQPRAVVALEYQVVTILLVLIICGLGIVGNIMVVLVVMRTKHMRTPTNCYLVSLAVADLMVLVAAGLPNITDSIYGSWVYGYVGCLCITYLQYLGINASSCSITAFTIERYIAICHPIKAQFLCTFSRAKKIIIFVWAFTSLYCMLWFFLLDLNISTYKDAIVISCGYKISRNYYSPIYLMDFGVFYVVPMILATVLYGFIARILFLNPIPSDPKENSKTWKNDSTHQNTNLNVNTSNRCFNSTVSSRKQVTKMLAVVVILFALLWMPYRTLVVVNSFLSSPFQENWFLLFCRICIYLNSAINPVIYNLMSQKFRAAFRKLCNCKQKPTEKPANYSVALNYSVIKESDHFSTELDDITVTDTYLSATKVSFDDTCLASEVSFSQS
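TRHR-expressing cells loaded with fluo-8 calcium dye were read kinetically (ex 480/em 530) during compound addition, then stimulated with an EC20 of TRH (10 nM final). Enhancement of the Gq-mediated intracellular calcium response was scored.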
TRHR ag: qHTS for Small Molecule Agonists and Allosteric Enhancers of Human TRH Receptor: Primary Screen for Agonists | Thyrotropin-releasing hormone receptor (Homo sapiens), P34981 | TRHR cells, calcium flux fluo-8, FDSS agonist mode | activation, % at 2 µM | 0.18% of 360,000 active; note: 0% is about no effect
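TRHR-expressing cells, plated overnight in medium with 10% serum, were loaded with fluo-8 calcium dye at room temperature. After a 10 s baseline, library compound was pin-added and calcium release was recorded kinetically (ex 480/em 530) as agonist response.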
D1 ag: Allosteric Agonists of the Human D1 Dopamine Receptor: qHTS. 1% of 360,000 active. D(1A) dopamine receptor (Homo sapiens), P21728. HEK293 T-REx D1 cells, calcium flux, agonist mode. activation, % at 2 µM; note: 0% is about no effect
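Tetracycline-induced HEK293 TREx D1 cells, force-coupled to calcium signalling, were dye-loaded with a no-wash calcium kit. Compound was pin-added after a 10 s baseline. Fluorescence was read kinetically at 1 cycle/s for 180 s, with calcium rises flagged as agonism.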
Starred values were filed as active, the others as inactive; ! = a repeat was not active. Cut-off read from the data, not from the text of the source, unless noted: active = activation above about 30%; inactive = the rest.

SMILES | D1 antagonist | D1 potentiator | TRHR enhancer | TRHR ag | D1 ag
COc1ccc(CNC(=O)C2=C(C)C(=O)OC23CCCCC3)cc1OC | 1.6 | -0.9 | 14.3 | 0.2 | -0.9
Cc1ccc(/C=C/c2onc(C)c2S(=O)(=O)N2CCC(C(=O)Nc3ccccc3C(F)(F)F)CC2)cc1 | 7.0 | 0.2 | 3.3 | 0.0 | 2.8
CCOc1cc(CNCCc2ccc(S(N)(=O)=O)cc2)cc(Cl)c1OCc1ccccc1 | -16.0 | -6.1 | 12.4 | -0.1 | 34.0*
COc1cc2c(cc1OC)[C@@H]1Cc3ccc(OC)c(OC)c3CN1CC2 | -53.3* | -5.8 | -3.2 | 1.0 | 2.5
COc1ccc(OC)c(CNC(=O)c2ccc(Sc3ccc(Cl)cc3)c(NC(C)=O)c2)c1 | -4.2 | 0.7 | 1.2 | -0.7 | -2.4
Cc1ccsc1/C=N/NC(=O)C1CC(=O)N(c2ccccc2)C1 (stereo not drawn) | -46.5* | -7.0 | 0.6 | 0.1 | 0.3
COc1ccc(C(=O)c2ccc(OC)cc2OC)cc1 | -48.5* | -1.1 | -3.1 | -0.1 | 0.4
Cc1ccc(C(=O)NC(=S)Nc2ccc(S(=O)(=O)N3CCN(C)CC3)cc2)cc1 | -56.5* | -17.1 | -2.8 | -0.3 | 6.8
COCCN(C(=O)COC(=O)/C=C/c1cccc(OC)c1)c1c(N)n(CC(C)C)c(=O)[nH]c1=O | -3.7 | -1.7 | -5.4 | -1.4 | 2.0
O=C(CNC(=O)c1cc(S(=O)(=O)N2CCCCC2)ccc1N1CCOCC1)Nc1ccc(F)c(F)c1 | -20.8 | -5.6 | 0.2 | 0.7 | 0.9
COc1ccc(-n2c(C)cc(/C=C/c3nc(O)c([N+](=O)[O-])c(=O)[nH]3)c2C)cc1 | -54.5* | -4.1 | 8.3 | 0.3 | 1.3
Cc1ccccc1OCCC(=O)Nc1ccc(S(=O)(=O)N(C)C2CCN(C)CC2)cc1 | -66.1* | -1.1 | 3.7 | -0.4 | 55.4*
O=C(CSc1ncnc2c1cnn2CCO)Nc1cccc(C(F)(F)F)c1 | 7.0 | -6.2 | 30.8* | 0.1 | 25.9
COc1ccccc1OCC(=O)N(Cc1nc(-c2ccccc2)no1)C(C)C | 0.6 | -1.9 | -5.3 | 0.2 | 0.7
CC(C)(Oc1ccc(Br)cc1)C(=O)Nc1cc(-c2nc3ccccc3[nH]2)ccc1Cl | -5.1 | 1.7 | 12.9 | 0.2 | -0.8
O=C(COC(=O)CSc1ccc([N+](=O)[O-])cc1)NCCc1ccccc1 | -33.7* | -13.8 | -0.1 | -0.6 | 9.5
COCCn1c(Cc2ccccc2)nnc1SC(C)C(=O)NC1CC1 (stereo not drawn) | -42.8* | -2.0 | -3.1 | 0.4 | 0.6
COc1ccc(NC(=O)CCS(=O)(=O)c2nc(-c3cccs3)cc(C(F)(F)F)n2)cc1OC | 1.6 | 2.1 | -0.8 | -0.4 | 2.1
CC1CCN(S(=O)(=O)c2ccc3c(c2)N(C)C(=O)CC(=O)N3C)CC1 | -36.8*! | -4.0 | 3.7 | -0.1 | 0.4
COc1ccccc1N1CCN(C(=O)c2ccco2)CC1 | -0.1 | -5.2 | 30.7* | 0.6 | 2.5
CCCCC1C2=C(CC(C)(C)CC2=O)OC2=C1C(=O)CC(C)(C)C2 | 13.5 | 2.9 | 0.1 | 0.7 | 12.1
Cc1cccc(N(C)S(=O)(=O)c2cc(-c3cnc(C4CC4)o3)ccc2C)c1 | -31.8* | 0.8 | 7.4 | -0.9 | 19.5
CCN(CC)S(=O)(=O)c1cccc(C(=O)NC2=NCCS2)c1 | -12.9 | -6.6 | 4.5 | 0.1 | 2.4
c1ccc2c(c1)CC/C2=N/Nc1nc2ccccc2[nH]1 | 8.3 | -6.6 | 0.0 | -1.6 | 1.6
CNC(=O)/C(C#N)=C/c1ccc(OCCOc2ccccc2)cc1 | -7.3 | -1.4 | 1.2 | -0.6 | 9.0
Cc1ccc(N/N=C(\C#N)C(N)=S)c(C)c1 | -34.9* | -12.2 | -3.0 | 3.4 | 37.0*
c1ccc(Cn2nnc3c(N4CCOCC4)ncnc32)cc1 | 19.1 | 12.0 | 0.6 | 0.1 | 0.2
Cn1nc(-c2ccccc2)cc1NC(=O)Nc1ccc(F)cc1 | -43.6* | -12.6 | 1.7 | 1.1 | 12.5
Cc1ccc2[nH]c(=O)c3cc(C(=O)N(CCCOC(C)C)Cc4ccco4)sc3c2c1 | 4.4 | -2.2 | 41.6*! | 1.6 | 0.7

Screens deposited in PubChem BioAssay by National Center for Advancing Translational Sciences (NCATS).
